# Measurements taken from ChEMBL document CHEMBL1961873, “Compounds: GSK PKIS; Assays: Nanosyn kinase panel” (2012).
# Experiments:
# [1] = biological target: Mitogen-activated protein kinase 3 (Homo sapiens) (UniProt P27361); conditions: at 1 µM;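 further: values are mean percent inhibition of MAPK3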
# [2] = biological target: SRSF protein kinase 3 (Homo sapiens) (UniProt Q9UPE1); conditions: at 0.1 µM
# [3] = biological target: SRSF protein kinase 3 (Homo sapiens) (UniProt Q9UPE1); conditions: at 1 µM
# [4] = biological target: Mitogen-activated protein kinase 14 (Homo sapiens) (UniProt Q16539); conditions: at 0.1 µM
# Sequence of Mitogen-activated protein kinase 14 (Homo sapiens) (Q16539 whole entry): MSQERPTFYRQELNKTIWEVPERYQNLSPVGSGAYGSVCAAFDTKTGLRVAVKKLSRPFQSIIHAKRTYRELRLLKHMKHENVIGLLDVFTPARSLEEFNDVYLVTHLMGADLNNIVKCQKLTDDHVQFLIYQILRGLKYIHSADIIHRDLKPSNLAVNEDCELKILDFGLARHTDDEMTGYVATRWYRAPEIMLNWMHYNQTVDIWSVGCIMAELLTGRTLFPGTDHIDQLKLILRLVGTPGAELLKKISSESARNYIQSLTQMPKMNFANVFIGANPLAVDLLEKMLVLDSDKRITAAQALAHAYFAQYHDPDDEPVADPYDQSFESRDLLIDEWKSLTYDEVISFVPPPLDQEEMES
# [5] = biological target: Mitogen-activated protein kinase 14 (Homo sapiens) (UniProt Q16539); conditions: at 1 µM
# [6] = biological target: Mitogen-activated protein kinase 11 (Homo sapiens) (UniProt Q15759); conditions: at 0.1 µM
# Sequence of Mitogen-activated protein kinase 11 (Homo sapiens) (Q15759 whole entry): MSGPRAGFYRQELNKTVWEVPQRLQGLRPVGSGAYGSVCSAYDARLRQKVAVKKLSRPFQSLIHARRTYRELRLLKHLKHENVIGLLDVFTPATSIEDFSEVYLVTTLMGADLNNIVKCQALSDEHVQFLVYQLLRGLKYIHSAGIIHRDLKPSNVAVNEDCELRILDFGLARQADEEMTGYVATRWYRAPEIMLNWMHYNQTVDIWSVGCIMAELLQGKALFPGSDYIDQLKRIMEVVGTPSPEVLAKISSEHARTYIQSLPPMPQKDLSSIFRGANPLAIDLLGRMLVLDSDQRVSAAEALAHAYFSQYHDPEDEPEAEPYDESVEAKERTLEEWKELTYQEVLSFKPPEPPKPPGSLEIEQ
# [7] = biological target: Mitogen-activated protein kinase 11 (Homo sapiens) (UniProt Q15759); conditions: at 1 µM
# [8] = biological target: T1, Mitogen-activated protein kinase 13 (Homo sapiens) (UniProt O15264); conditions: at 0.1 µM
# T1 sequence (whole entry): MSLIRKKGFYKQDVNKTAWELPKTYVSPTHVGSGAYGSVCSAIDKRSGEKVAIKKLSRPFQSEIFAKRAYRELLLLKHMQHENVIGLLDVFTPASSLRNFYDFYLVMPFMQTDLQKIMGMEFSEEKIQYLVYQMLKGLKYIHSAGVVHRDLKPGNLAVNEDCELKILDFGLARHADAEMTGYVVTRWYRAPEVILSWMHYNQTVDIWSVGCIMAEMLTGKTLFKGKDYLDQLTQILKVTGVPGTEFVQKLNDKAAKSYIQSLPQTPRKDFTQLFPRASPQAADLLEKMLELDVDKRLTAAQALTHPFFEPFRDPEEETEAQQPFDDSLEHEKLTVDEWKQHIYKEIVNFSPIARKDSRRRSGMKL
# [9] = biological target: T1, Mitogen-activated protein kinase 13 (Homo sapiens); conditions: at 1 µM
# [10] = biological target: T2, Mitogen-activated protein kinase 12 (Homo sapiens) (UniProt P53778); conditions: at 0.1 µM
# T2 sequence (whole entry): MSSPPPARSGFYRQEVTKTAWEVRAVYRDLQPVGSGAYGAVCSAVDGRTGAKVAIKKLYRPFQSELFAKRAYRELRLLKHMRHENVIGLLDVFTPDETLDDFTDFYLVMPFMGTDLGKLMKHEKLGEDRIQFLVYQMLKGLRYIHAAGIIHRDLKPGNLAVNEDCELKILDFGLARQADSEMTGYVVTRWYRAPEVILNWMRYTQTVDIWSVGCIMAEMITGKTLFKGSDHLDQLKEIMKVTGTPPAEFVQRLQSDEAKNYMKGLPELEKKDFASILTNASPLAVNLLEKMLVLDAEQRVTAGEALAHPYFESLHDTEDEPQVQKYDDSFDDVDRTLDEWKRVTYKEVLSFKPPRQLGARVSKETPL
# Sequence of Mitogen-activated protein kinase 3 (Homo sapiens) (P27361 whole entry): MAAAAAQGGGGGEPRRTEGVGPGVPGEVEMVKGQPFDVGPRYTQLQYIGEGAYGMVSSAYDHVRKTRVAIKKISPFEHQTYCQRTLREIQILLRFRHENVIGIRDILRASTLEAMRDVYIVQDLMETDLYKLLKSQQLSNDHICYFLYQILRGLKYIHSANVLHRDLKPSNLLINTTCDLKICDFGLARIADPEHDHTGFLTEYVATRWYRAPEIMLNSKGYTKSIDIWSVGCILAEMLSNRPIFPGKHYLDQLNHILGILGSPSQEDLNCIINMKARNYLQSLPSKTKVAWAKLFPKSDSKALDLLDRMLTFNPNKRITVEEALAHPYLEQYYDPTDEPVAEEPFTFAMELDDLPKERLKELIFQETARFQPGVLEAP
# Sequence of SRSF protein kinase 3 (Homo sapiens) (Q9UPE1 whole entry): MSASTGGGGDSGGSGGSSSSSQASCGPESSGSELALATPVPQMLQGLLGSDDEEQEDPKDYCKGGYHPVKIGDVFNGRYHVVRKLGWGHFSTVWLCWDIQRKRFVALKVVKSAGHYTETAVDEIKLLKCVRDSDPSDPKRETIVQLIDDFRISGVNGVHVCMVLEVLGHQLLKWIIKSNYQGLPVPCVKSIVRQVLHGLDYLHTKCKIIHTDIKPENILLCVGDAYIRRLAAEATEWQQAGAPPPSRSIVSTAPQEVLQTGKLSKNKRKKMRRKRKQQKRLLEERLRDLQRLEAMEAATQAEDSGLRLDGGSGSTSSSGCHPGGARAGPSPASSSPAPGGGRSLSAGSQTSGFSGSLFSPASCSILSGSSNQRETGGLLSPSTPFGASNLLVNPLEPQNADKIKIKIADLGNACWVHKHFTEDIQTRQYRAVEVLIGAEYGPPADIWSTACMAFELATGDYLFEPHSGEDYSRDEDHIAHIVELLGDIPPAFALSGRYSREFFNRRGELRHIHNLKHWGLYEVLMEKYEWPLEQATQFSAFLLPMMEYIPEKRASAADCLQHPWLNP
SMILES,inhibition [1],inhibition [2],inhibition [3],inhibition [4],inhibition [5],inhibition [6],inhibition [7],inhibition [8],inhibition [9],inhibition [10]
CCn1c(-c2nonc2N)nc2c(C#CC(C)(C)O)nc(OCCNC)cc21,4.08%,0.05%,-0.46%,6.16%,7.38%,2.05%,2.15%,4.59%,5.13%,3.83%
CN(C)c1cc2c(Nc3ccc4c(cnn4Cc4ccccc4)c3)ncnc2cn1,-0.93%,-1.42%,-0.9%,5.84%,8.31%,2.35%,4.06%,0.05%,2.47%,1.3%
c1ccc(Cc2nc3ccc(Nc4ncnc5ccccc45)cc3[nH]2)cc1,4.11%,0.5%,-0.46%,6.98%,6.36%,2.73%,2.79%,4.91%,5.18%,1.83%
NS(=O)(=O)c1ccc(Nc2cc(-c3cccc(O)c3)n[nH]2)cc1,3.73%,0.13%,-0.83%,4.9%,9.21%,7.39%,9.77%,2.03%,7.23%,3.84%
CC(C)c1ccc(Nc2nccc(-c3cnn4ncccc34)n2)cc1,3%,-1.04%,0.7%,-1.86%,28.2%,2.54%,5.44%,1.62%,5.42%,-0.84%
NC(=O)c1cccc(Nc2nccc(Nc3cccc(F)c3)n2)c1,1.21%,-1.02%,-0.91%,2.29%,2.5%,0.85%,1.67%,-0.02%,0.02%,1.16%
CCOc1nccc2c1nc(-c1nonc1N)n2CC,3.56%,0.36%,4.21%,-6.67%,6.06%,3.87%,7.56%,2.58%,2.91%,0.94%
NS(=O)(=O)c1ccc(NC=C2C(=O)Nc3ccc4ncsc4c32)cc1,28.1%,-0.67%,-0.55%,5.49%,18.7%,9.06%,27.3%,1.67%,9.03%,1.56%
Cc1cc(Cl)cc2c1NC(=O)C2=NNc1ccc(S(N)(=O)=O)cc1,4.37%,0.26%,-0.13%,-2.89%,3.98%,3.77%,7.2%,-1.04%,1.98%,0.32%
NS(=O)(=O)c1ccc(-c2cc3ccncc3cc2OCc2ccccc2)cc1,3.1%,-2.09%,3.53%,7.07%,8.35%,2.71%,6.57%,5.51%,3.8%,-0.17%
CCS(=O)(=O)c1ccc(OC)c(Nc2nccc(N(C)c3ccc4c(C)n[nH]c4c3)n2)c1,4.25%,-3.37%,-0.4%,5.92%,8.09%,3.01%,3.67%,4.71%,2.73%,2.34%
COc1cc(Nc2nccc(-c3cnn4ncccc34)n2)cc(OC)c1,9.37%,-0.86%,-1.27%,2.59%,10.3%,2.14%,10.7%,1.49%,12.1%,1.04%
Cc1nc(-c2ccccc2)n2nc(NCCCN3CCOCC3)ncc12,1.02%,-0.13%,-0.34%,3.9%,3.71%,1.59%,2.11%,1.83%,1.77%,1.57%
Cc1ccc2c(-c3ccnc(Nc4cccc(C(F)(F)F)c4)n3)c(-c3ccccc3)nn2n1,8.27%,0.34%,-0.19%,37.5%,73.5%,6.89%,45.1%,4.66%,6.13%,3.8%
COc1cc2ncnc(Nc3ccc(C)c(O)c3)c2cc1OC,7.04%,-1.99%,0.42%,5.71%,22.1%,6.38%,17.4%,-2.57%,6.31%,2.43%
N#Cc1c(NC(=O)c2ccccc2F)sc2c1CCCC2,-1.26%,-1.34%,-0.38%,-1.85%,-1.18%,0.63%,2.26%,-1.92%,-2.71%,-1.2%
COc1cc2ncn(-c3cc(OCc4ccccc4S(C)(=O)=O)c(C#N)s3)c2cc1OC,4.78%,0.72%,1.49%,4.48%,8.47%,2.79%,6.97%,1.05%,3.85%,0.36%

SMILES,inhibition [1],inhibition [2],inhibition [3],inhibition [4],inhibition [5],inhibition [6],inhibition [7],inhibition [8],inhibition [9],inhibition [10]
NS(=O)(=O)c1ccc(N/N=C2\C(=O)Nc3ccc(Cl)cc32)cc1,4.54%,-0.26%,0.76%,0.03%,4.11%,3.71%,5.91%,1.25%,3.33%,0.26%
ON=C1CCc2cc(-c3nc(C4CCNCC4)[nH]c3-c3ccncc3)ccc21,0.97%,-1.32%,-2.19%,25.4%,73.7%,7.03%,33.1%,-0.29%,0.95%,1.31%
CCS(=O)(=O)c1ccc(OC)c(Nc2ncc(-c3cccc(OC)c3)o2)c1,-2.17%,0.87%,0.2%,4.78%,7.73%,1.06%,5.17%,1.24%,4.76%,-4.79%
COC(=O)c1ccc2c(c1)C(=Cc1cc(Br)c(O)c(Br)c1)C(=O)N2,5.46%,3.56%,-0.06%,5.88%,7.6%,2.64%,4.68%,3.43%,5.81%,4.05%
CN(C)C(=O)O[C@H]1CN[C@H](C#Cc2cc3ncnc(Nc4ccc(OCc5cccc(F)c5)c(Cl)c4)c3s2)C1,3.14%,0.23%,-1.8%,1.35%,7%,0.51%,1.53%,-0.2%,2.51%,0.18%
COC(=O)Nc1nc2cc(Oc3ccc(NC(=O)Nc4cccc(Br)c4)cc3)ccc2[nH]1,3.83%,-0.78%,1.64%,7.25%,17.1%,7.96%,17%,2.44%,0.89%,2.07%
Cc1ccc(NC(=O)CC2CC2)cc1-c1ccc(C(=O)NCC2CC2)cc1,3.92%,-0.32%,3.16%,29.7%,74.3%,17.2%,60.8%,3.22%,4.09%,0.38%
CC(C)c1ccc2c(c1)NC(=O)/C2=N/Nc1ccc(S(N)(=O)=O)cc1,-0.93%,-0.91%,-3.87%,0.75%,-0.04%,-1.84%,3.37%,-0.12%,-0.88%,0.48%
COc1ccc(-c2nn3ncccc3c2-c2ccnc(Nc3cccc(C(F)(F)F)c3)n2)cc1,1.1%,-2.11%,-1.47%,15%,57.8%,7.58%,24.7%,2.68%,1.86%,2.04%
Cc1ccc2c(-c3ccnc(Nc4ccc5c(c4)OCCO5)n3)c(-c3ccc(C(F)(F)F)cc3)nn2n1,3.87%,-2.01%,-1.1%,3.33%,23.2%,1.91%,5.75%,0.71%,-1.27%,0.73%
Cc1ccc(O)cc1Nc1ccnc2ccc(S(C)(=O)=O)cc12,2.62%,-1.95%,-1.35%,14%,58.8%,9%,34.2%,2.61%,6.26%,0.62%
NS(=O)(=O)c1cccc(Nc2cc(-c3ccc(F)cc3)n[nH]2)c1,3.77%,-0.26%,3.28%,1.56%,7.1%,1.06%,5.29%,2.2%,2.89%,-0.78%
C[C@@H](Oc1cc(-n2cnc3ccc(OC[C@@H](O)CO)cc32)sc1C(N)=O)c1ccccc1Cl,-2.21%,-1.72%,0.27%,2.66%,3.54%,-1.66%,1.86%,-3.13%,-2.7%,-0.19%
FC(F)(F)c1ccc(-c2nn3ncccc3c2-c2ccnc(Nc3ccc4c(c3)OCCO4)n2)cc1,3.1%,5.92%,1.12%,17.1%,67.5%,3.8%,36.8%,5.26%,0.38%,4.31%
N#Cc1cccc(Nc2nccc(-c3cnn4ncccc34)n2)c1,35.8%,0.24%,3.11%,3.74%,14.6%,3.01%,14%,12.9%,47.1%,4.57%
O=S(=O)(CCOCc1ccc(-c2ccc3ncnc(Nc4ccc(OCc5cccc(F)c5)c(Cl)c4)c3c2)o1)c1ccccc1,1.69%,-0.89%,1.24%,0.07%,0.7%,-0.78%,-0.75%,1.66%,1.53%,1.14%
COc1cccc(-n2ncc3c(N/N=C/c4ccc(C)cc4)ncnc32)c1,3.26%,3.27%,0.15%,6.95%,9.02%,1.15%,4.42%,4.61%,6.26%,3.81%
